In PubChem BioAssay (NCI) one finds growth inhibition data, which are given here for 21 molecules.

Experiment [1] can be described thus: NCI Yeast Anticancer Drug Screen. Data for the rad50 strain (AID 155).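 Also: 0% = growth of vehicle-only cultures of the same strain.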 As to conditions: S. cerevisiae rad50 strain growth inhibition; at 50.0 µM; stronger effect = higher value. The essentials: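 Relative growth inhibition (compound vs vehicle) was measured in yeast with a defined repair-gene alteration.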
Experiment [2] can be described thus: NCI Yeast Anticancer Drug Screen. Data for the mec2-1 strain (AID 157). To be noted: S. cerevisiae mec2-1 strain, at 50.0 µM, stronger effect = higher value. The essentials:
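Strain: mec2-1 (DNA repair/cell cycle alteration). Compound exposure, then growth measured; inhibition expressed relative to vehicle.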

Experiment [3] in a line: NCI Yeast Anticancer Drug Screen. Data for the sgs1 mgt1 strain (AID 161).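 Also: 0% = growth of cultures given vehicle only.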 As to conditions: S. cerevisiae sgs1 mgt1 strain, at 50.0 µM, stronger effect = higher value. The essentials:
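Test agents were incubated with a DNA-repair-mutant yeast strain. Growth was then read and compared against vehicle-treated controls.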

A short description of experiment [4]: NCI Yeast Anticancer Drug Screen. Data for the cln2 rad14 strain (AID 165).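 Also: 0% = growth equal to vehicle treated cultures.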 To be noted: S. cerevisiae cln2 rad14 strain, at 50.0 µM, stronger effect = higher value. The essentials: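 Compounds are applied to the cln2 rad14 yeast strain, and growth is then compared with that of vehicle-treated cultures to give inhibition.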
A short description of experiment [5]: NCI Yeast Anticancer Drug Screen. Data for the bub3 strain (AID 167). As to conditions: S. cerevisiae bub3 mutant strain, at 50.0 µM, stronger effect = higher value. The essentials:
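Screening used yeast with an engineered genetic alteration affecting cell cycle control. Compound-exposed cultures were compared with vehicle cultures, and reduced growth was taken as inhibition.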

Experiment [6] in a line: NCI Yeast Anticancer Drug Screen. Data for the mlh1 rad18 strain (AID 175). To be noted: S. cerevisiae mlh1 rad18 strain growth inhibition; at 50.0 µM; stronger effect = higher value. In outline: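 Read-out is yeast growth inhibition, calculated against vehicle-only controls. The compound was applied to a strain engineered with DNA damage repair alterations.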

About 79,000 compounds went through this panel and 15% of them were active in at least one assay; those are over-represented in the sample as a whole. Unmarked numbers belong to inactive results. The source made the active and inactive calls. Rule as the data show it: active = growth inhibition above about 70%; inactive = the rest.

As for `Cc1ccc(C(=O)Nc2ccc(CP(=O)(O)O)cc2CP(=O)(O)O)cc1N`, the growth inhibition in experiment [1] is -25.1%; in experiment [2], -14.8%; in experiment [3] it was 19.3%; in experiment [4], 6.05%; in experiment [5] it was -14.7%; in experiment [6] it was 1.8%.
On to `Cc1ccc(NC(=O)Oc2ccccn2)cc1`, for which the growth inhibition in experiment [1] was -9.7%; in experiment [2], -30.5%; in experiment [3] it was -8.05%; in experiment [4] it was -4.4%; in experiment [5], -0.35%; in experiment [6] it was -6.25%.
Turning to `COc1cc(O)c2c(c1)C(=O)c1cc3c(c(O)c1C2=O)CC(OC)C(C)(O)C3O` (stereo unspecified), the growth inhibition in experiment [1] is 90.5% (active); in experiment [2], 91.3% (active); in experiment [3], 91.8% (active); in experiment [4], 88.5% (active); in experiment [5] it was 91.8% (active); in experiment [6], 91.2% (active).
Regarding `CCC(O)C(CC)[N+](=O)[O-]` (stereo unspecified), the growth inhibition in experiment [1] was -4.45%; in experiment [2] it was -17.4%; in experiment [3], -2.75%; in experiment [4], 4.05%; in experiment [5], -2.8%; in experiment [6], 5.5%.
As for `CC/C(=C(\CC)c1ccc(OC2C=CCCC2)cc1)c1ccc(OC2C=CCCC2)cc1` (stereo unspecified), the growth inhibition was 28.3% in experiment [1]; -4.7% in experiment [2]; 7% in experiment [3]; -2.55% in experiment [4]; -13.8% in experiment [5]; -0.1% in experiment [6].
Turning to `CCc1cc2c(cc1COC(C)=O)C(C)(C)CCC2(C)C`, the growth inhibition in experiment [1] is -10.8%; in experiment [2], -19.4%; in experiment [3], 5.5%; in experiment [4], -13.8%; in experiment [5], 4.3%; in experiment [6], -31.9%.
`C/C=C(/C=O)[C@@H]1CC2c3c(c4ccccc4n3[C@@H](O)C1)CCN2C` (stereo partly specified): the growth inhibition in experiment [1] is -5.45%; in experiment [2], -17.6%; in experiment [3], -4.4%; in experiment [4], -1.1%; in experiment [5] it was -33.2%; in experiment [6], -16.6%.
For `COCC(O)CN1CCN(c2ccccc2OC)CC1` (stereo unspecified), the growth inhibition in experiment [1] is -16.5%; in experiment [2], -16.6%; in experiment [3], -7.3%; in experiment [4], -14.2%; in experiment [5], 25.6%; in experiment [6], -13.2%.
In the case of `O=C(O)C(CCc1cccc(Cl)c1)C(=O)O`, the growth inhibition in experiment [1] is 8.1%; in experiment [2], -13.8%; in experiment [3] it was -0.85%; in experiment [4] it was 2.15%; in experiment [5], 4.35%; in experiment [6] it was -11.6%.
As to `CC(C)(O)C#Cc1ccccc1`, the growth inhibition is -0.85% in experiment [1]; -8.2% in experiment [2]; -0.95% in experiment [3]; -24.8% in experiment [4]; -9.5% in experiment [5]; 11.1% in experiment [6].
Regarding `CC(C)(S(=O)(=O)Oc1ccccc1)S(=O)(=O)Oc1ccccc1`, the growth inhibition in experiment [1] was 1.6%; in experiment [2], 9.95%; in experiment [3] it was -15.4%; in experiment [4], -16.9%; in experiment [5] it was 49.8%; in experiment [6], 16.6%.
Consider `CCC(CC(C)C)C(=O)OCCBr` (stereo unspecified), for which the growth inhibition in experiment [1] was 17.9%; in experiment [2], 15.2%; in experiment [3], 20.6%; in experiment [4] it was -12.8%; in experiment [5], 45.5%; in experiment [6], 14.4%.
`Nc1nc2c(ncn2CC2CCOC2=O)c(=O)[nH]1` (stereo unspecified): the growth inhibition in experiment [1] is -19.1%; in experiment [2], -17.9%; in experiment [3], -18.7%; in experiment [4], 4.4%; in experiment [5], -5.85%; in experiment [6], -14.8%.
With `COc1cc(OC)c(N=Nc2c(N)nc(N)[nH]c2=O)cc1Cl`, the growth inhibition in experiment [1] is 4.95%; in experiment [2] it was 14.6%; in experiment [3] it was 7.5%; in experiment [4], -12.1%; in experiment [5], 8.3%; in experiment [6], -1.4%.
For `CCOC(=O)CSc1nnc(N)s1`, the growth inhibition is 21% in experiment [1]; 6.55% in experiment [2]; -6.15% in experiment [3]; 3.15% in experiment [4]; -6.75% in experiment [5]; -1.5% in experiment [6].
As for `ON=C1CCCCC1`, the growth inhibition was 37.9% in experiment [1]; 7.45% in experiment [2]; -1.45% in experiment [3]; -27.9% in experiment [4]; -3.15% in experiment [5]; 25.1% in experiment [6].
As for `CCOC(=O)C1CN2C(=O)CCC2C1=O` (stereo unspecified), the growth inhibition in experiment [1] is -5.65%; in experiment [2] it was 15.2%; in experiment [3] it was 8.7%; in experiment [4] it was -5.85%; in experiment [5] it was 15.4%; in experiment [6], 4.7%.
As for `O=C(NC(=O)c1ccc([N+](=O)[O-])cc1)Nc1ccccc1`, the growth inhibition in experiment [1] is 10.3%; in experiment [2], -4.35%; in experiment [3], -1.4%; in experiment [4], -25.4%; in experiment [5], -14.8%; in experiment [6], 5%.
`O=C(CCCCCC(=O)CC(=O)CCc1ccccc1)CC(=O)CCc1ccccc1`: the growth inhibition in experiment [1] is 53.3%; in experiment [2] it was 36.4%; in experiment [3], 53.5%; in experiment [4] it was 15.4%; in experiment [5], 19.1%; in experiment [6], 56.6%.
With `O=C(Nc1ccccc1CC(O)c1ccc2c(c1)OCO2)c1ccccc1` (stereo unspecified), the growth inhibition in experiment [1] is 19.1%; in experiment [2], -8.1%; in experiment [3], 3.65%; in experiment [4], -22.8%; in experiment [5], 11.6%; in experiment [6] it was 13.8%.
For the molecule `O=C(O)C1SCCS1`, the growth inhibition in experiment [1] was 15.4%; in experiment [2], 14.7%; in experiment [3] it was 19.1%; in experiment [4], 21.8%; in experiment [5], 22.1%; in experiment [6] it was 12.8%.
